Test results published in PubChem BioAssay (NCI).
This is part of a sample that, as a whole, favours compounds with a hit. Of some 83,000 tested, about 20% had one in any assay.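 Interpretation: 100, growth as untreated; towards 0, rising growth inhibition; 0, no net growth; 0 to -100, cell death. Compounds scoring below 10 were considered active.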 Unmarked numbers belong to inactive results.

System: SNB-19 CNS
Assay: NCI-60 one-dose screen, 48 h (100 = growth as untreated, 0 = no growth, -100 = all killed)
Settings: 10 µM unless noted
Procedure: Growth inhibition of the SNB-19 human tumor cell line is measured as a screen for anti-cancer activity. Cells are grown in 96 well plates and exposed to the test compound for 48 hours. Compounds are tested at a single concentration, which is 10^-5 M for most compounds. The reported endpoint is percent growth (GI% or GIPRCNT), where numbers from 0 - 100% represent growth inhibition, and numbers from -100% - 0 represent cell death. For example, a value of 40 represents 60% growth inhibition. A value of 0 means no net growth occurred over the course of the experiment. A value of -40 indicates 40% of cells at the beginning of the experiment died by the end of the experiment. A value of -100 means all cells are dead at the end of the experiment.
NCI-60 Human Tumor Cell Lines Screen was performed using the standard one-dose NCI protocol, which is described in more detail at https://dtp.cancer.gov/discovery_development/nci-60/default.htm.
Compounds with GIPRCNT values below 10 were considered active. Activity score was based on GIPRCNT using the following formula: […]
Score is 0 for GIPRCNT values of 100 or above, 50 for GIPRCNT values of 0, and 100 for GIPRCNT values of -100.

Row | Structure (SMILES) | growth
1 | O=C(Nc1ccc(Br)cc1F)c1cc(Cl)ccc1O | 14%
2 | CCN1CCN(c2cc(C)c3cc(NC(=O)c4ccc(OC)c(OC)c4)ccc3n2)CC1 | 58.1%
3 | O=C(Nc1ccc(I)cc1F)c1cc(Br)ccc1O | 19%
4 | O=c1oc2ccc(Br)cc2c(=O)n1-c1ccc(F)cc1F | 12.5%
5 | CCOC(=O)C1=CN(C)C=C(C(=O)OCC)C1c1cc(Br)c(OCC)c(OC)c1 | 64.8%
6 | O=C1/C(=C/c2cccc(O)c2)COc2ccc(O)cc21 | 80%
7 | COc1ccc(-c2nc(N3CCN(C(=O)C4CCCCC4)CC3)c3c4c(sc3n2)CCCC4)cc1 | 69.8%
8 | CCCC(c1nnnn1C1CCCCC1)N1CCN(C(=O)c2ccco2)CC1 (stereo not given) | 84.5%
9 | COC(=O)[C@H]1CCCN1C(=O)[C@H]1CCCN1C(=O)[C@H](Cc1c[nH]c2ccccc12)NC(=S)Nc1cc(C(F)(F)F)cc(C(F)(F)F)c1 | 51.3%
10 | O=C(O)CCC(=O)c1ccc(C2CCCCCC2)cc1 | 93.2%
11 | CN(C)c1ccc(N=Cc2ccc(N3CCOCC3)cc2)cc1 | 90.9%
12 | Cc1c(-c2csc(-n3nc(C(F)(F)F)cc3C(F)(F)F)n2)no[n+]1[O-] | 94.1%
13 | Cc1ccc(Nc2nc(N)c3ccccc3n2)cc1Cl | 84.4%
14 | CCOC(=O)c1cnc2c(C)cccc2c1Nc1ccc(C(C)=O)cc1 | 40.6%
15 | COC(=O)C1(C)CCC[C@]2(C)[C@H]3C[C@H]4C(C(C)C)=C[C@]3(CC[C@@H]12)[C@H]1[C@@H]4[C@@H](OCC#CCN2CCOCC2)CC[C@@H]1OCC#CCN1CCOCC1 (stereo not given in full) | 79%
16 | O=C(NC1CCN(Cc2ccccc2)CC1)c1cc(C(=O)NC2CCN(Cc3ccccc3)CC2)cc(C(=O)NC2CCN(Cc3ccccc3)CC2)c1 | 85.7%
17 | COc1nccc2cc3c(=O)n4c(cc5ccccc54)c(=O)n3c12 | 108%
18 | COc1ccc(-c2nocc2-c2cccs2)cc1 | 102%
19 | CC(=O)c1ccc(Cc2ccc(C(C)=O)s2)s1 | 98.8%
20 | CNCCNc1nc2ccccc2c2c(=O)c3cc(F)ccc3sc12 | 69.1%

Row | Structure (SMILES) | growth
21 | COc1ccc2c(c1)C=C1CSCC3=Cc4cc(OC)ccc4OC13O2 | 28.9%
22 | O=C1c2cc(Br)ccc2Oc2cc([N+](=O)[O-])ccc2N1c1ccc(I)cc1F | 94%
23 | CCOc1cccc(/C=N\Nc2nc(=O)cc(C(=O)OC)s2)c1O | 75.9%
24 | CCC1=C[C@]2(C3CC(=O)N(c4ccccc4)C3=O)CC(C(C)(C)C)C[C@@H]2[C@@H]2C(=O)N(c3ccccc3)C(=O)[C@H]12 (stereo not given in full) | 86.2%
25 | COc1c2ccoc2c(/C=C/C=O)c2oc(-c3ccccc3)cc(=O)c12 | 87.1%
26 | S=C1NC2(c3ccccc3)CCC(=S)N2c2ccccc21 (stereo not given) | 97.6%
27 | COc1ccc(N)c(-c2cc3c(c4c2[nH]c2ccc(OC)cc24)CCCC3)c1 | 88.5%
28 | O=C(CCc1nnc2sc(COc3ccccc3)nn12)c1nc2ncccc2[nH]1 | 100%
29 | N#C/C(=C\c1c(-c2ccccc2)[nH]c2ccccc12)C(=O)c1ccccc1 | 44.5%
30 | CC(=O)Nc1nc2c(s1)CCc1c-2cn(S(=O)(=O)c2ccccc2)c1-c1ccccc1 | 93.6%
31 | COc1ccc(CCN2CCC(CN(C)Cc3cnn(-c4ccccc4)c3)CC2)cc1 | 29.4%
32 | Cc1nc2ccccc2c(/C=C/c2ccc(F)cc2)c1C(N)=O | 99.2%
33 | CN1C(=O)N(C)C2Nn3c(s/c(=C4\C(=O)N(CCc5ccccc5)c5ccccc54)c3=O)=NC21 (stereo not given) | 85.7%
34 | Clc1ncccc1Nc1ccc2nnc(-c3ccncc3)n2n1 | 102%
35 | CC(C)C[C@H](C(=O)N[C@H](C(N)=O)C(C)C)N1CC=CCN(OCc2ccccc2)S1(=O)=O | 94.7% [2.5 µM]
36 | O=C(N/N=C/c1ccccc1O)C(=O)Nc1ccc(F)cc1 | 53.9%
37 | CCN1CCN(C(=S)SCC(=O)Nc2nc3ccc(C)cc3s2)CC1 | 102%
38 | O=C1/C(=C\c2ccc[nH]2)c2ccccc2N1c1ccccc1 | 92.2%
39 | O=C1N=c2ccccc2=C1c1sc(=Nc2ccccc2)n(Nc2ccccc2)c1O | 101%
40 | O=C1c2ccc3c4c(ccc(c24)C(=O)N1CCCCO)C(=O)N(CCCCO)C3=O | 91.4%
